Holding throughout (assay): log2 fold change, soluble protein after heating vs DMSO (PISA); higher = thermal stabilisation; K562 lysate, 10 uM; active = over 0.2 and 3.5 SD of the protein, either way, in both replicates (recomputed)
Compound in assay [1]: C1=CC=C(C=C1)[C@H](COC2=CC3=C(C=C2)NC(=O)N3)NC(=O)C4=CC=CN(C4=O)CC5=CC(=C(C=C5)F)F
Put shortly: (§1)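 To prepare the extract, K562 pellets were dounce-homogenised in PBS pH 7.4 with 1 mM MgCl2, giving crude material at 1 mg/mL protein. This was treated with 10 μM compound for 30 min, then heated in aliquots for 3 min over 48°C-58°C before pooling and addition of NP-40 to 0.5% at 4°C. Centrifugation at 21,000xg for 90 min left soluble protein in the supernatant, which TMTpro 16plex LC-MS/MS quantified with equalised channel sums. Results are log-two fold changes in thermal stability compared with solvent controls, from duplicates.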

Compound in assay [2]: CC1=C(SC2=C1C(=N[C@H](C3=NN=C(N32)C)CC(=O)N)C4=CC=C(C=C4)Cl)C
Put shortly:
as §1

Compound in assay [3]: CC1=C2C(=CC=C1)N=C(N(C2=O)C3=CC=CC=C3C)CN4C=NC5=C(N=CN=C54)N
Put shortly: as §1

Compound in assay [4]: Cc1sc2c(c1C)C(c1ccc(Cl)cc1)=N[C@@H](CC(=O)OC(C)(C)C)c1nnc(C)n1-2
Put shortly:
as §1

Compound in assay [5]: c1ccc([C@@H]2C[C@H]2NC2CCNCC2)cc1
Put shortly: as §1

About 8,800 targets were measured; listed, in parts, are those with a hit and a random draw of the rest. About 0.5% of all pairs of compound and target were hits. Unmarked numbers belong to inactive results.

Chain of UniProt O95718 (O95718 whole entry, looked up): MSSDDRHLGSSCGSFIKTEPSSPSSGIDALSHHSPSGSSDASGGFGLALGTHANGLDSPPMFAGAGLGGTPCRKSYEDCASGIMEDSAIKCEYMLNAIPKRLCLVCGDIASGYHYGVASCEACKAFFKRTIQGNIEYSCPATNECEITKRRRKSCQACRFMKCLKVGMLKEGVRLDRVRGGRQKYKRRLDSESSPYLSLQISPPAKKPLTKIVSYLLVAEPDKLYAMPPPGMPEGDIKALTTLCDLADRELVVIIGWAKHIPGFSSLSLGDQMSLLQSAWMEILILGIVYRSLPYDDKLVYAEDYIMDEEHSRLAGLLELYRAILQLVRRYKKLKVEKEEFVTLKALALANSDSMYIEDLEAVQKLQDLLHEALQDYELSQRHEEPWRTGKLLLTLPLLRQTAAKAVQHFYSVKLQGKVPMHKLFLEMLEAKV
Chain of UniProt Q9UKR5 (Q9UKR5 whole entry, looked up): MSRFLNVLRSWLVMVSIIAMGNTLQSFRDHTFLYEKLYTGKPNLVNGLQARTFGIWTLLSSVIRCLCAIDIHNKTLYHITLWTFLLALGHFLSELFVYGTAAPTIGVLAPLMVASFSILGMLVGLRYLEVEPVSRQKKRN
Chain of UniProt Q6PIJ6 (Q6PIJ6 whole entry, looked up): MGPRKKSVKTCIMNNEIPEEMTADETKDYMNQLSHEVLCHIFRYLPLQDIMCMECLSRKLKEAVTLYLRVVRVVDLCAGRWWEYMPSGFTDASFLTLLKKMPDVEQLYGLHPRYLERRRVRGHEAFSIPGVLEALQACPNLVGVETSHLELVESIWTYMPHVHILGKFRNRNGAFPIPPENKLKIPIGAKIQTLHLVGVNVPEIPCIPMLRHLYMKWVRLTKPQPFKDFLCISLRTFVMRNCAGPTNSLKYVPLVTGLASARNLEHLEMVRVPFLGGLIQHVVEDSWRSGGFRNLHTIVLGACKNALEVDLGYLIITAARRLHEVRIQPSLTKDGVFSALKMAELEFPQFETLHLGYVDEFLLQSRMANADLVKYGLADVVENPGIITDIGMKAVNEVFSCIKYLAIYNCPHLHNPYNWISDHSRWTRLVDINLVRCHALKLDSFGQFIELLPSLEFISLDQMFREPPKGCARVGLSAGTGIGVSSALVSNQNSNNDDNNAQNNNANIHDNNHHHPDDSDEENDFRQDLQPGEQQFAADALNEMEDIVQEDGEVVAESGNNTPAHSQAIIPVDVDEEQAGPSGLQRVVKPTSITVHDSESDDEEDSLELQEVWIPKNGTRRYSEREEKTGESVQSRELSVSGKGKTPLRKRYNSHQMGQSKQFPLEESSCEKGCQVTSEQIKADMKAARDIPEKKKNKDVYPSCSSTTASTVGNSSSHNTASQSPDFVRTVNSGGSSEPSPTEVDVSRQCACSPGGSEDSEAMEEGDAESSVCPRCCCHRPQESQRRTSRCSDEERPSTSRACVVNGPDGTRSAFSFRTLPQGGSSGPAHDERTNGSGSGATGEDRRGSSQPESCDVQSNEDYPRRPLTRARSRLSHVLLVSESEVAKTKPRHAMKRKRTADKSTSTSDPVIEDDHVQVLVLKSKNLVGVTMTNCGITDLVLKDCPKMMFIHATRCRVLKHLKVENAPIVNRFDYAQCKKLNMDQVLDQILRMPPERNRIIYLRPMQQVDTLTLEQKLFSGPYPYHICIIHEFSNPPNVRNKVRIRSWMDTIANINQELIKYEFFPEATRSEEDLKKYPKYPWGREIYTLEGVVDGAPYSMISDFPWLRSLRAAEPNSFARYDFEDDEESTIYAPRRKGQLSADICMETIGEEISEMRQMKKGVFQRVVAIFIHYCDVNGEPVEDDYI
Chain of UniProt Q9NRY5 (Q9NRY5 whole entry, looked up): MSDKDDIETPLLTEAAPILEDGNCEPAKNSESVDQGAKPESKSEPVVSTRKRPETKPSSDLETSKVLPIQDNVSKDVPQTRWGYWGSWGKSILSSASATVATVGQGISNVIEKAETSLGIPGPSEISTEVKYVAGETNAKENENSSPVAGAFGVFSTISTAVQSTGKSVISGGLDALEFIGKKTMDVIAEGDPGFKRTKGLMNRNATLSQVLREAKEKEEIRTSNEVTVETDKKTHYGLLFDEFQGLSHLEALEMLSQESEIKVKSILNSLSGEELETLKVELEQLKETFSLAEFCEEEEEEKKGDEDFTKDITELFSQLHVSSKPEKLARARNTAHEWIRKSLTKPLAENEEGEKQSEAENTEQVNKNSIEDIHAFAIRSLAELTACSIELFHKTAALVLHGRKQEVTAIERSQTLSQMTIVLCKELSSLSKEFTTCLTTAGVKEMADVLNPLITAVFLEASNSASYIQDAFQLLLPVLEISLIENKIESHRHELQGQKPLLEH
Chain of UniProt Q8TAG9 (Q8TAG9 whole entry, looked up): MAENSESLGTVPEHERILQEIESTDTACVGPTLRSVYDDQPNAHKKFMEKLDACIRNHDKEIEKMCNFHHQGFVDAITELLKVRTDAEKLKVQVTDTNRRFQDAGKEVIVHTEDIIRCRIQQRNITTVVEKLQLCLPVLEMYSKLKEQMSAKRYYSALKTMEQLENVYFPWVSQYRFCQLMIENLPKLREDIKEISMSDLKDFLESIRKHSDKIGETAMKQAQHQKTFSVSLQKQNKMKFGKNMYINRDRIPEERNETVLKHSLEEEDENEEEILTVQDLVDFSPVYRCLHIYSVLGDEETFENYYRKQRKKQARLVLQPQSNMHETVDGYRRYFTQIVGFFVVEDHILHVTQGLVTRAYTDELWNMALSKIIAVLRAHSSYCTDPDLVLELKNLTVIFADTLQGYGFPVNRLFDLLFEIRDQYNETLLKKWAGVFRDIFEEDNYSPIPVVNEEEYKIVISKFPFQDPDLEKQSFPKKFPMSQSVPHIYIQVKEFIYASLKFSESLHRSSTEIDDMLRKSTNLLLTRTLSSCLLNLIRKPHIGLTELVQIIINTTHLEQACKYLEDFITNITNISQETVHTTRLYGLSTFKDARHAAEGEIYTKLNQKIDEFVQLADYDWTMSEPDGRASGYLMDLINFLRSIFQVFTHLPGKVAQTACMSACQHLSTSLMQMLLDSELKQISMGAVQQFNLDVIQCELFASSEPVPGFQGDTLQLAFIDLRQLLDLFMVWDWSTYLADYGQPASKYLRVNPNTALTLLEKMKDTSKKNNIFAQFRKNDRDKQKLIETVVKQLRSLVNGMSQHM
Chain of UniProt Q9Y285 (Q9Y285 whole entry, looked up): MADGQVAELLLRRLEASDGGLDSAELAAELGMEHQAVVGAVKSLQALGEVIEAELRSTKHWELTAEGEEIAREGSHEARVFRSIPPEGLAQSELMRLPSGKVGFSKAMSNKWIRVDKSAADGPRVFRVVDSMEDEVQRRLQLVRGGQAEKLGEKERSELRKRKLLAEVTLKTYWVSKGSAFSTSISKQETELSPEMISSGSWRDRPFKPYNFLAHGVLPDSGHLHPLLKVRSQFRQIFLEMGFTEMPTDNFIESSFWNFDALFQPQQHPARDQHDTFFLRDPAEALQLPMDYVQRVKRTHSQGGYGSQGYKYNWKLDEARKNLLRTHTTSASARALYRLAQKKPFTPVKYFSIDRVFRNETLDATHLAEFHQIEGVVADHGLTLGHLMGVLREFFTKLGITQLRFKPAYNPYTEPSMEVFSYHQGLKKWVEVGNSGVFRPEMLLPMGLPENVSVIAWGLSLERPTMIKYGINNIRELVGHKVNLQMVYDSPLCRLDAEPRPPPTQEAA
Chain of UniProt O75477 (O75477 whole entry, looked up): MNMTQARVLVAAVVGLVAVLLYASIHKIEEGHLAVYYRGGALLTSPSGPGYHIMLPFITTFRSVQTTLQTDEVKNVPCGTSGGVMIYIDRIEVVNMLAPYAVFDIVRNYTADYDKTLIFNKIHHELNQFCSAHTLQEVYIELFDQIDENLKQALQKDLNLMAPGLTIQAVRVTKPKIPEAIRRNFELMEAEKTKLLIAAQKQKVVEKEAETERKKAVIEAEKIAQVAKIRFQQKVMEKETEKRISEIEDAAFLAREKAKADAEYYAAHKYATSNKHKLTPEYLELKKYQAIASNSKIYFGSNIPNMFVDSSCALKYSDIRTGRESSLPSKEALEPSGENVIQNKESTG
Chain of UniProt P06241 (P06241 whole entry, looked up): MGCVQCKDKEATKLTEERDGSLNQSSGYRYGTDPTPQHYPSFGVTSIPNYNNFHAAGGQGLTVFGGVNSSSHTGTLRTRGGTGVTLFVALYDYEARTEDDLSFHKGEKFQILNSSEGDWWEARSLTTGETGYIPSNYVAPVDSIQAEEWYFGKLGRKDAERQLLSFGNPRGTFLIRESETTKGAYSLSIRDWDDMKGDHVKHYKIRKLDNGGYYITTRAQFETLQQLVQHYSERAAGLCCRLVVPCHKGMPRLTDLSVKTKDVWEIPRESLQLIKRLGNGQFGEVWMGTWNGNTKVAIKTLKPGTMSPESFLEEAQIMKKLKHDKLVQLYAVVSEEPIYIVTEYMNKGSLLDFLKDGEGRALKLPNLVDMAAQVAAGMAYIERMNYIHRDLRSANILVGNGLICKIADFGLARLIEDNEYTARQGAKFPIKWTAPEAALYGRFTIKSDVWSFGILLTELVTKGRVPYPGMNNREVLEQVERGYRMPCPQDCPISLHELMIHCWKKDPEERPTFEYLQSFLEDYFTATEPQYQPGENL
Chain of UniProt Q13347 (Q13347 whole entry, looked up): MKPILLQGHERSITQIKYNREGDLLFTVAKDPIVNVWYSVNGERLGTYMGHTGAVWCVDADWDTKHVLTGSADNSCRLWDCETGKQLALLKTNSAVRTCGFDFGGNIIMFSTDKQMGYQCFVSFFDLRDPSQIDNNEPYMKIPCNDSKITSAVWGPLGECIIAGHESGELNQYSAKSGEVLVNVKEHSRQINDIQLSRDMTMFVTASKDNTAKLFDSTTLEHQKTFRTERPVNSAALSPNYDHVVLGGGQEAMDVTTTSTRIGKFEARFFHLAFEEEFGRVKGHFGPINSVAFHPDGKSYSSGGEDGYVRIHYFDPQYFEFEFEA

EPN2 (UniProt O95208): the log2 fold change was -0.012 in assay [1]; -0.017 in assay [2]; -0.02 in assay [3]; -0.084 in assay [4]; -0.161 in assay [5].
For FYN (UniProt P06241) the same measures were -0.323, -0.231, -0.052, 0.019 and -0.112.
Regarding ERLIN1 (UniProt O75477), the log2 fold change is -0.03 in assay [1]; 0.039 in assay [2]; 0.02 in assay [3]; 0.029 in assay [4]; -0.033 in assay [5].
The matching figures for FAM114A2 (UniProt Q9NRY5): 0.073, -0.002, -0.027, 0.019 and 0.035.
The matching figures for EPB41, A0A2R8Y6D0: -0.052, 0.028, -0.071, 0.048 and 0.11.
For EDC3 (UniProt Q96F86) the same measures were 0.036, 0, 0.028, 0.031 and 0.008.
As to EPRS (UniProt P07814), the log2 fold change in assay [1] is -0.005; in assay [2], 0.002; in assay [3], 0.003; in assay [4], 0.043; in assay [5] it was 0.016.
Regarding EIF3I (UniProt Q13347), the log2 fold change was -0.038 in assay [1]; 0.022 in assay [2]; 0.01 in assay [3]; 0.019 in assay [4]; 0.033 in assay [5].
The matching figures for EP300 (UniProt Q09472): -0.048, -0.013, 0.025, 0.005 and -0.016.
For FBXO38 (UniProt Q6PIJ6) the same measures were -0.007, 0.094, 0.007, 0.068 and 0.013.
For FARSA (UniProt Q9Y285) the same measures were 0.028, 0.171, -0.003, -0.028 and -0.009.
In the case of EXOC6 (UniProt Q8TAG9), the log2 fold change was -0.035 in assay [1]; -0.022 in assay [2]; -0.006 in assay [3]; 0.037 in assay [4]; 0.151 in assay [5].
The matching figures for ERCC4 (UniProt Q92889): -0.038, 0.036, 0.043, -0.008 and -0.305 (active).
For GEMIN4 (UniProt P57678) the same measures were -0.036, -0.015, -0.014, 0.04 and 0.041.
The matching figures for EIF2AK1 (UniProt Q9BQI3): 0.006, -0.035, -0.007, -0.022 and -0.041.
For EIF3I (UniProt Q5TFK1), the log2 fold change in assay [5] was 0.059.
In the case of GEMIN2 (UniProt O14893), the log2 fold change in assay [1] is -0.009; in assay [2] it was 0.01; in assay [3] it was -0.023; in assay [4], 0.015; in assay [5], -0.043.
Regarding FOXJ2 (UniProt Q9P0K8), the log2 fold change is 0.022 in assay [1], 0.06 in assay [2], 0.015 in assay [4] and 0.039 in assay [5].
For ESRRB isoform 1 (UniProt O95718), the log2 fold change in assay [1] is -0.147; in assay [2] it was 0.109; in assay [5] it was 0.321.
As for FNDC3A (UniProt Q9Y2H6), in assay [5], the log2 fold change is -0.136.
For ERG28 (UniProt Q9UKR5), the log2 fold change in assay [1] is 0.001; in assay [2], -0.053; in assay [4], -0.08; in assay [5], 0.277.
With GCA (UniProt P28676), the log2 fold change in assay [5] was -0.095.
